Molecules are shown by their SMILES. Calls of active or inactive are those of the source. How the source made its calls: active means hit-call score of the fitted dose curve at least 0.9, where 1 is the maximum; inactive means score below 0.9.

Chain of Signal transducer and activator of transcription 3 (Homo sapiens) (P40763 whole entry, looked up): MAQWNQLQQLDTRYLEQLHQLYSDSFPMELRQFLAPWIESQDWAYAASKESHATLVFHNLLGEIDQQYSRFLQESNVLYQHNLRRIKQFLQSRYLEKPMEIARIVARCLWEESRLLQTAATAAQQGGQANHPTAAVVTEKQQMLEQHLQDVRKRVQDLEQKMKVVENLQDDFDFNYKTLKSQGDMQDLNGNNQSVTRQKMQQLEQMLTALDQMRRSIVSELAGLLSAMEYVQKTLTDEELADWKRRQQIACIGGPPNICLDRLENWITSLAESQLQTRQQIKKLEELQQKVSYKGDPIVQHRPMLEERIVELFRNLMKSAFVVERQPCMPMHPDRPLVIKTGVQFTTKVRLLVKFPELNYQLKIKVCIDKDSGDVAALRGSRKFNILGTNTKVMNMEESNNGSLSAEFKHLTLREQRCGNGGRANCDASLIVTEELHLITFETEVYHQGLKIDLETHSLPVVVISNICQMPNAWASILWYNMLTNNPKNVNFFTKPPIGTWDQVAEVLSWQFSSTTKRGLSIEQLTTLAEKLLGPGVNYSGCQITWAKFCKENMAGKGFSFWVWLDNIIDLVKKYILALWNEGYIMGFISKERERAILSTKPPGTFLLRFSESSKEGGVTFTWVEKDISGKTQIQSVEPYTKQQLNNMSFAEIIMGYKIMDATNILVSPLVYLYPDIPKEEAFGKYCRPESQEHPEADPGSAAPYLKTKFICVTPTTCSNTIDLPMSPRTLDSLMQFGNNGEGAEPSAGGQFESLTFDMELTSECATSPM

The target in this assay is Signal transducer and activator of transcription 3 (Homo sapiens) (UniProt P40763). As to the kind of experiment: ATG_STAT3_CIS: Attagene CIS-FACTORIAL HepG2 Assay for human Signal Transducer and Activator of Transcription 3 (STAT3) (AID 2282963). The conditions noted are these: HepG2, Attagene cis-factorial STAT3 reporter transcription; actives raise or lower the signal. In a few lines:
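Transcript-level reporter assay. HepG2 transient MRTU transfection, 24 h exposure, fluorescence detection after RT-PCR and CE; DMSO baseline.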
Take `Cn1c(-c2ccccc2)cc(-c2ccccc2)[n+]1C`: the molecule was classed as inactive. Next, `CC(C)C1(C)N=C(c2ncccc2C(=O)O)NC1=O` (configuration not stated): “inactive”. Then `COc1ccc(-c2ccccc2)cc1NNC(=O)OC(C)C`, with “inactive”; and `CC(C)=CC1C(C(=O)OCc2coc(Cc3ccccc3)c2)C1(C)C` (configuration not stated), with “inactive”; and `CCSC(=O)N1CCCCCC1`, with “inactive”. Next, `COc1cc(Cl)c(OC)cc1Cl`: “inactive”. `OC(c1ccc(Cl)cc1)(c1ccc(Cl)cc1)C(Cl)(Cl)Cl`: the outcome was inactive.

As for `CCOP(=O)(OCC)Oc1nc(Cl)c(Cl)cc1Cl`, the molecule was called inactive.

As to `COC(=O)N(C(=O)N1CO[C@@]2(C(=O)OC)Cc3cc(Cl)ccc3C2=N1)c1ccc(OC(F)(F)F)cc1`, the molecule was classed as inactive. Then `Cc1nc(N(C)C)nc(OC(=O)N(C)C)c1C`, with “inactive”; and `CC(C)N1C(=O)c2ccccc2NS1(=O)=O`, with “inactive”; and `Nc1c(Cl)c(Cl)nc(C(=O)O)c1Cl`, with “inactive”. Next, `CC1(C)C(C=C(Cl)Cl)C1C(=O)OC(C#N)c1cccc(Oc2ccccc2)c1` (configuration not stated): “inactive”.

Take `COC(=O)NS(=O)(=O)c1ccc(N)cc1`: the outcome was inactive.

Turning to `Cc1cc(C)nc(Nc2ccccc2)n1`, the outcome was inactive.

In the case of `CNC(=O)Oc1cccc2ccccc12`, the call was inactive. On to `O=C(O)c1c(Cl)ccc2cc(Cl)cnc12`, for which the outcome was inactive.

For `O=C1C2CC=CCC2C(=O)N1SC(Cl)(Cl)Cl` (configuration not stated), the outcome was inactive. Next, `Cc1cnc(C2=NC(C)(C(C)C)C(=O)N2)c(C(=O)O)c1` (configuration not stated): “inactive”; `CCCCOCN(C(=O)CCl)c1c(CC)cccc1CC`: “inactive”; `COP(=O)(OC)O/C(C)=C/C(=O)N(C)C`: “inactive”. Then `CCC(C)n1c(=O)[nH]c(C)c(Br)c1=O` (configuration not stated), with “inactive”.
